Test results taken from PMC7862700, “An all-to-all approach to the identification of sequence-specific readers for epigenetic DNA modifications on cytosine”.

What was measured:
Assay in all cases: DAPPL (digital affinity profiling via proximity ligation, sequencing); 10 mM Tris-HCl pH 7.5, 50 mM NaCl, 1 mM DTT, 4% glycerol, room temperature, 30 min; GST-TFs on glutathione beads, 16-mer random dsDNA library, 0.1% formaldehyde crosslink after washing; high values mean tight binding
Settings in all cases: protein: recombinant; tags: N-terminal GST; dsDNA, one strand shown
ETV1 = ETV1 (Homo sapiens, UniProt P50549 1-477)
ETV1, sequence (P50549 whole entry, the tested form may be a part): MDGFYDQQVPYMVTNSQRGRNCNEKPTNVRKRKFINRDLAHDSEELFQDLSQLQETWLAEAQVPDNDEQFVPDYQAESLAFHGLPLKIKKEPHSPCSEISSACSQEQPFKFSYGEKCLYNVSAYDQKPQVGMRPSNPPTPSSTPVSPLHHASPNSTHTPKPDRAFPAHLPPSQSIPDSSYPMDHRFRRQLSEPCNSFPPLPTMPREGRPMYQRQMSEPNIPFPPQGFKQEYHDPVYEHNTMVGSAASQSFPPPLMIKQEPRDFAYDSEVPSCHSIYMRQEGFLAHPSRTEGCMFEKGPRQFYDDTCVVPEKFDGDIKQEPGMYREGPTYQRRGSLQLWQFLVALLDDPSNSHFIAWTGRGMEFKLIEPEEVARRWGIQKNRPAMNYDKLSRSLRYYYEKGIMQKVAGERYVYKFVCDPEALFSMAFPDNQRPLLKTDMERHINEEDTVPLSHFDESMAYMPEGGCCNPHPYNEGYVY
Summary of the method: (§1)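 Binding signal is each hexamer's read frequency for a factor divided by its frequency in the tag-only sample. The factors were GST-fused human transcription factors from yeast, captured on glutathione beads, DNA-barcoded and pooled with that sample. Pools were incubated with 200 nmole of a random double-stranded 16-mer DNA library in Tris/NaCl/DTT/glycerol buffer at room temperature for 30 min, then washed, crosslinked with 0.1% formaldehyde, proximity-ligated with BsaI/T4 ligase (1 h, 37 °C), PCR-amplified and sequenced on an Illumina NextSeq500.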

ERF = biological target: T1, ERF (Homo sapiens, UniProt P50548 1-548)
T1 sequence: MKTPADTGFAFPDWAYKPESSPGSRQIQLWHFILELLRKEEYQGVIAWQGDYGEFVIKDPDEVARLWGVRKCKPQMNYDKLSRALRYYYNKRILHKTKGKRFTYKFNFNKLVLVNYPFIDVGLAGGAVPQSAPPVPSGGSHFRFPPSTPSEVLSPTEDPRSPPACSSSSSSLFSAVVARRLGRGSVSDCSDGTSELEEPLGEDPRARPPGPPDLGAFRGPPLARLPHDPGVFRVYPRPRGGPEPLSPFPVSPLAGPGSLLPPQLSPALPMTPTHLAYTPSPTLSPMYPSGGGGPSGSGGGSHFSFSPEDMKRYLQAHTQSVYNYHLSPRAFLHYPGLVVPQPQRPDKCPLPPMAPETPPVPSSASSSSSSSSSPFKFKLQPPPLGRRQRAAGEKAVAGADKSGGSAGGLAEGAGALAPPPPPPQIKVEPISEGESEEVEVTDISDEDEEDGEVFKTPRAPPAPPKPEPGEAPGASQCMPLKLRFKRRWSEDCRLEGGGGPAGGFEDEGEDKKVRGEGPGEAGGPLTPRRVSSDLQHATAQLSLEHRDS
Summary of the method: as §1

ETV3L = biological target: T2, ETV3L (Homo sapiens, UniProt Q6ZN32 1-361)
T2 sequence: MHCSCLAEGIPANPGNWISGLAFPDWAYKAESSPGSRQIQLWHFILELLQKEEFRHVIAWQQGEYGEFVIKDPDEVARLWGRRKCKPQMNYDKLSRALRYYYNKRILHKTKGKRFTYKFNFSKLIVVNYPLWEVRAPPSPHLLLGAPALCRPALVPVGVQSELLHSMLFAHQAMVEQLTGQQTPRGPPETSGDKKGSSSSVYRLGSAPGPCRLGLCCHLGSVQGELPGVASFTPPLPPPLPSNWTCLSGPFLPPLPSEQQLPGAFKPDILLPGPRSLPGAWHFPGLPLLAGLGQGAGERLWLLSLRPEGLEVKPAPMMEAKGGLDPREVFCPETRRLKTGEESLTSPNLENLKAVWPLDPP
Summary of the method: as §1

ETS2 = biological target: T3, ETS2 (Homo sapiens, UniProt P15036 1-469)
T3 sequence: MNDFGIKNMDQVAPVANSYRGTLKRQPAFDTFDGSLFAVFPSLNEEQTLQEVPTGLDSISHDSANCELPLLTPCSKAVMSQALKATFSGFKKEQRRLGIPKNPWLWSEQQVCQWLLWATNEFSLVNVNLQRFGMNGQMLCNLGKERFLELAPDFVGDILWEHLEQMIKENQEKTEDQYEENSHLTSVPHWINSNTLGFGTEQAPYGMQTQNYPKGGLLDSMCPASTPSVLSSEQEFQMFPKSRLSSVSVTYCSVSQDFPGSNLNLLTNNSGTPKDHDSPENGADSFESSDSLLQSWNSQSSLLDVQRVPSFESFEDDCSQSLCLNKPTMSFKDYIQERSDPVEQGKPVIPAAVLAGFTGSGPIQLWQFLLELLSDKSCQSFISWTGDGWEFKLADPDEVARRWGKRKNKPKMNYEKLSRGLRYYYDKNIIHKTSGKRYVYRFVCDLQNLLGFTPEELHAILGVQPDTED
Summary of the method: as §1

SPDEF = biological target: T4, SPDEF (Homo sapiens, UniProt O95238 1-335)
T4 sequence: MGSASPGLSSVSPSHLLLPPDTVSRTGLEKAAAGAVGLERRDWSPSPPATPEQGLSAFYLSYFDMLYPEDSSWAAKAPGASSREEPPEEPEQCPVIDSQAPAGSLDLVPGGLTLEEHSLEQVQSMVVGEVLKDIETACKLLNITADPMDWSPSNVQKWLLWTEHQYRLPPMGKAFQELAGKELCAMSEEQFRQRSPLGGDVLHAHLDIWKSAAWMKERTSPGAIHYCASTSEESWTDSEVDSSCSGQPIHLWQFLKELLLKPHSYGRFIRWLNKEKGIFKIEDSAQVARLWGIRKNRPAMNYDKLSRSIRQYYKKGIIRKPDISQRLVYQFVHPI
Summary of the method: as §1

ETV7 = biological target: T5, ETV7 (Homo sapiens, UniProt Q9Y603 1-341)
T5 sequence: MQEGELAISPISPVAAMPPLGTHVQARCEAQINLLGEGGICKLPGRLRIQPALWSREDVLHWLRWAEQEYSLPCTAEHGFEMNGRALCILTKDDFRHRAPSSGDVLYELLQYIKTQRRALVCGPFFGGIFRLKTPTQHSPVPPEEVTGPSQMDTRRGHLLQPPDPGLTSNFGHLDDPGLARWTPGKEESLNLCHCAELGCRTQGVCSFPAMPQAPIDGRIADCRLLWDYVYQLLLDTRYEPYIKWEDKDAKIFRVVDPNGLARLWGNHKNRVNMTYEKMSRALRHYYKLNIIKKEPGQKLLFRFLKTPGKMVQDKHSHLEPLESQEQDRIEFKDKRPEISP
Summary of the method: as §1

ELF5 = biological target: T6, ELF5 (Homo sapiens, UniProt Q9UKW6-2 1-255)
T6 sequence: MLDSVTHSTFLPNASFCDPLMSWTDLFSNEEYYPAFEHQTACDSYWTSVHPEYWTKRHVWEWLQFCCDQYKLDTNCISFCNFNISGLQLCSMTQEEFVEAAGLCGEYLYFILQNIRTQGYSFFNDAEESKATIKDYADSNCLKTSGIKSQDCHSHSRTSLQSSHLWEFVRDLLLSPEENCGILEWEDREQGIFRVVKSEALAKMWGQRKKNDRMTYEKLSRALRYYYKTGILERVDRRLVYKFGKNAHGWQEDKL
Summary of the method: as §1

ETV3 = biological target: T7, ETV3 (Homo sapiens, UniProt P41162-2 1-143)
T7 sequence: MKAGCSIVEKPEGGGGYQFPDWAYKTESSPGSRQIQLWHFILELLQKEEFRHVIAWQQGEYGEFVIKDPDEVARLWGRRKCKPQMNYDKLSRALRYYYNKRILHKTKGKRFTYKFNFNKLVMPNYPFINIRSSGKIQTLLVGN
Summary of the method: as §1

ETV6 = ETV6 (Homo sapiens, UniProt P41212 1-452)
ETV6, sequence (P41212 whole entry): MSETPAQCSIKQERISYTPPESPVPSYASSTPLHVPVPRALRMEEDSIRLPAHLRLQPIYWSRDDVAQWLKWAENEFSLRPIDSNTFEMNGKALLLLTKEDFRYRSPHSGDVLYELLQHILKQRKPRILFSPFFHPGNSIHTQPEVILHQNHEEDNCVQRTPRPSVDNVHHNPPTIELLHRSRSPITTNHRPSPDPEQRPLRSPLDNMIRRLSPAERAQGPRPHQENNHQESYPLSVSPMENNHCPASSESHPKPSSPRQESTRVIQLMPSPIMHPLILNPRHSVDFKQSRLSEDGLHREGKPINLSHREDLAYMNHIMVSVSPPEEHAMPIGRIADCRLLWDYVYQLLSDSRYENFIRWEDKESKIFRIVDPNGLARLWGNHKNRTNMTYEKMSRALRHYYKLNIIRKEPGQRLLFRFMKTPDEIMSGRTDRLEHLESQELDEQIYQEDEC
Summary of the method: as §1

## CACATT
ETV1
  binding signal: 1.28 fold enrichment (6-mer frequency, TF over GST control)
ERF
  binding signal: 1.33 fold enrichment (6-mer frequency, TF over GST control)
ETV3L
  binding signal: 1.17 fold enrichment (6-mer frequency, TF over GST control)
ETS2
  binding signal: 1.2 fold enrichment (6-mer frequency, TF over GST control)
SPDEF
  binding signal: 1.18 fold enrichment (6-mer frequency, TF over GST control)
ETV7
  binding signal: 1.18 fold enrichment (6-mer frequency, TF over GST control)
ELF5
  binding signal: 1.13 fold enrichment (6-mer frequency, TF over GST control)
ETV3
  binding signal: 1.12 fold enrichment (6-mer frequency, TF over GST control)
ETV6
  binding signal: 1.15 fold enrichment (6-mer frequency, TF over GST control)
